102 compounds from ChEMBL document CHEMBL4513216, “Probing the Open Global Health Chemical Diversity Library for Multistage-Active Starting Points for Next-Generation Antimalarials” (ACS Infect Dis, 2020) can be followed below.

Screen size: about 69,000 compounds; about 8,600 (12%) showed an effect of 50% or more. What follows is part of a selection rich in strong results, with near analogues and random picks from the rest.

This assay deals with Plasmodium berghei. In words: Screen against P. berghei liver stage (PbLuc), transformed with Luciferase, at 10uM. The format is functional, HepG2. The following applies: tested at 10 uM.
In the case of `CCCNC(=O)c1cc2c(s1)CCN2C(=O)CN(C)C`, the INHIBITION stood at -25.2%. As for `COc1ccc(CN(C)C2CCN(C(=O)C(C)C)CC2)c2cccnc12`, the figure is 8.97%; as for `Cc1cccc(CN2C[C@@H]3CN(C(=O)NC(C)C)C[C@@H]3C2=O)n1`, -31.9%; as for `Fc1ccccc1CC1CCN(Cc2ccccn2)CC1`, 45.2%. The result for `c1ccc(Cn2cc3c(n2)C(CNCc2ccco2)OCC3)nc1` (configuration not stated) reads -4.86%; that for `CCCc1cc(C(=O)NCCN2CCCS2(=O)=O)[nH]n1`, -40.96%; that for `Cc1nc[nH]c1CN1CCOC(c2ccc(Cl)c(Cl)c2)C1` (configuration not stated), 69.4%.

As to `CCN(CC)C(=O)C1CCC2(CCNCC2)CO1` (configuration not stated), the INHIBITION is 2.79%. As for `CN(Cc1ccccc1F)C(=O)COC(=O)c1cc(Cl)c[nH]1`, the figure is 29.9%. As for `Cc1ccccc1C(=O)NCc1ccnc(N(C)C)c1`, the figure is 24%. With `Cc1cc(C)nc(-n2nc(C)c3c2NC(=O)CSC3c2cnn(C)c2)n1` (configuration not stated), the INHIBITION is 88.8%. In the case of `NC(=O)C1CCCN1Cc1cccc(NC(=O)c2ccsc2)c1` (configuration not stated), the INHIBITION came out at -18.4%. As for `Cn1nnnc1SCCNC1CCN(c2ccc3c(c2)OCO3)CC1`, the INHIBITION is 65%. As to `COCC(=O)N1Cc2c(-c3cccc(C)c3)nc(N)nc2C1C` (configuration not stated), the INHIBITION is given as -24.1%.

`CNc1ncc(CN(C)Cc2cc(O)c3cccc(Cl)c3n2)cn1`: the INHIBITION worked out at 60.4%. As for `CC1CCN(C(=O)CSCCN2CCOCC2)CC1`, the INHIBITION is recorded as 85.6%. The result for `COc1cccc(OC)c1OCCN1C(=O)CCNC1=O` reads 25.8%; that for `Cc1nc(CO[C@H]2CN(C(=O)c3cccnc3)[C@@H]3COC[C@H]23)cs1`, 51.2%; that for `Cn1nccc1-c1ccc2nc(C3CCN(CCO)CC3)nn2c1`, 33.4%. As for `COCCCN(Cc1ccncc1)c1cc(C)ncn1`, the figure is 10%; as for `CCc1cnc(C)nc1NCc1cnc2c(c1)CCC2`, 46.4%; as for `OCCN(Cc1ccncc1)CC1(c2ccc(Cl)cc2)CCCC1`, 18.3%. As for `Cc1nc(C(=O)N2CCCC(n3cncn3)C2)cs1` (configuration not stated), the figure is 31.1%.

Consider `CCN(CCO)C[C@@H]1CN(C(=O)c2ccc(C)s2)C[C@@H]1CO`, for which the INHIBITION is 59.4%. In the case of `O=C(O)c1ccc(Cc2cccc(F)c2)nc1`, the INHIBITION is on record as 3.48%. The result for `CC(=O)NCCC1CCCCN1S(=O)(=O)c1cccc(F)c1` (configuration not stated) reads -40.5%; that for `CN(C)CCN1C[C@@H]2CN(C(=O)C3CCOC3)C[C@@H]2C1=O` (some centres not stated), 12.7%; that for `Cc1cnc(CCNC(Cc2ccncc2)C(F)(F)F)s1` (configuration not stated), 11.7%. The result for `CC(CNC(=O)c1ccncc1F)Oc1ccc(F)cc1` (configuration not stated) reads 28.2%; that for `O=C(NCc1ccccn1)C1CN(c2nc3ccccc3s2)CCN1` (configuration not stated), 58.2%; that for `O=c1[nH]cnc2c1CCN(S(=O)(=O)c1ccc(OC(F)(F)F)cc1)C2`, -10.1%. As for `CC(C)Nc1nc(N2CCCC2)nc2c1CN(C)CC2`, the figure is 22.4%; as for `CC(CNS(=O)(=O)c1cccc(Cl)c1)N1CCN(C)CC1` (configuration not stated), 46.4%; as for `Cc1ccc(C2(CN3CCN(Cc4cnc(C)n4C)CC3)CC2)cc1`, 12.8%. On to `COCCN1CCC2(CC1)CC(c1cccnc1)C(=O)N2C` (configuration not stated), for which the INHIBITION is 26.5%.

For the compound `FC(F)(F)c1nc(NC2CCCCC2)c2ccccc2n1`, the INHIBITION amounted to 88.4%. For the compound `O=C(c1c[nH]nn1)N1CCCC1C1CCCCC1` (configuration not stated), the INHIBITION is recorded as 53.8%.

For `Cc1noc([C@@]23CCO[C@@H]2CCN(C(=O)c2ccsc2)C3)n1`, the INHIBITION was -15.3%.

`O=C(NCCS(=O)(=O)N1CCN(c2ncccn2)CC1)c1ccccc1`: the INHIBITION stood at -101%. On to `CC1(C(=O)N2CCOCC2)CN(Cc2ccccn2)CCO1` (configuration not stated), for which the INHIBITION is 44.4%.

Regarding `O=C1[C@H]2CN(c3ncccn3)C[C@H]2CN1Cc1ccncc1`, the INHIBITION came to 4.71%. `O=C(c1ncccn1)N1CCC[C@]2(C[C@@H](Oc3ncccc3F)CO2)C1`: the INHIBITION was -2.17%. On to `Cn1cnc2c1CCN(Cc1csc(C3CCCC3)n1)C2`, for which the INHIBITION is -19.9%. As for `CCOc1cccc(C2CC(=O)NCc3nc(N(C)C)sc32)c1` (configuration not stated), the figure is 11.7%. Regarding `Cc1c(CN2CCCC(n3c(=O)oc4ccccc43)C2)cnn1C` (configuration not stated), the INHIBITION was 35.75%. `CC(C)=CCN1CCC2(CC1)c1ccccc1[C@@H](N1CCSCC1)[C@@H]2O`: the INHIBITION is recorded as 56.5%. As for `COCCN1CCN(S(C)(=O)=O)Cc2ccc(C)nc21`, the figure is 16.9%.

`COc1ccccc1CN1C[C@@H]2COC[C@]2(COCc2ccncc2)C1`: the INHIBITION came to 60.2%. As for `Cn1cc(-c2nc3c(cc2C(=O)O)CCN(C(=O)C2CC2)CC3)cn1`, the figure is -27.1%; as for `O=c1[nH]c(-c2ccccn2)nc2c1CCN(Cc1cccc(O)c1)C2`, 11.1%; as for `c1cc2c(cc1Cn1cc(C3CCOC3)nn1)OCO2` (configuration not stated), 17.6%.

Turning to `O=C(N1CCCC1)N1C[C@@H](OCc2cccnc2)[C@H]2OCCC[C@H]21`, the INHIBITION came out at -55.7%. For `COc1cccc(-c2nccnc2C2CCN(C(C)=O)CC2)c1`, the INHIBITION came to 57.4%. The result for `c1cnc(N2CCCC3(CCN(CC4CCOC4)CC3)C2)nc1` (configuration not stated) reads -19.1%; that for `O=C(Nc1cccnc1N1CCSCC1)c1ccc2c(c1)CCO2`, 39.6%; that for `COCCn1c2c(ccc1=O)CCN(C(=O)Cc1cccs1)CC2`, -14.2%. Take `COC(=O)C(C)(C)NC(=O)C1CC(=O)N(C2CCCC2)C1` (configuration not stated): the INHIBITION came to 20.1%.

Consider `Cc1ccc2c(c1)CN(CC(=O)NCCc1ccc(F)cc1)CC(C)O2` (configuration not stated), for which the INHIBITION was determined as -46.4%. On to `CS(=O)(=O)N1C[C@H]2CN(CC3CC3)C(=O)[C@H]2C1`, for which the INHIBITION is recorded as 85.2%. As for `Cc1ccc(CN2C[C@@H]3CN(c4ncc(F)cn4)C[C@@H]3C2)cc1`, the figure is 46.7%; as for `CC(C)N1CCC(c2nccnc2Nc2ncccn2)CC1`, 42.4%. For `CC(C)CCN1C[C@@H]2C[C@H](C(=O)Nc3ccccc3)[C@H](C1)O2`, the INHIBITION is 33%. The result for `COc1ccc(CN2C[C@@H]3COC[C@H](N4CCN(C)CC4)[C@@H]3C2)cc1` reads 40.4%; that for `O=C1CC2(CCNCC2)C(=O)N1Cc1ccc(F)cc1`, 16.1%; that for `Cc1ccccc1C(=O)NC[C@@H]1CCN(C(=O)c2cscn2)C[C@H]1O`, 63.8%. The result for `O=C(NS(=O)(=O)c1ccccc1Cl)c1cccc2c1OCCO2` reads 49%; that for `O=C1NCC2(CCCN(Cc3ccncc3)C2)Oc2ccccc21` (configuration not stated), 36.4%. Consider `N#Cc1ccc(NCCNc2ccc(C(F)(F)F)cn2)nc1`, for which the INHIBITION came to 78.4%. As for `CCCC(=O)N1CCC(c2nn(C)c(=O)n2-c2ccccc2)CC1`, the figure is 28.7%; as for `COc1nc2ccn(CCc3scnc3C)c(=O)c2cc1C#N`, 45.7%. The result for `c1cncc(CNC2CCc3ncnn3C2)c1` (configuration not stated) reads 33.3%; that for `CCc1ccc(C(=O)NCC2CCCN2CC)o1` (configuration not stated), 31.2%. As for `Cc1nn(C)c(N2CCOCC2)c1CNCc1ccc2c(c1)OCO2`, the INHIBITION is given as 7.67%. The result for `COc1cccc(CCC(=O)N2CCC[C@@H](N)[C@@H]2c2ccccc2F)c1` reads 14.4%.

On to `COc1c[nH]c(C(=O)N2CCN(c3ccc(Cl)cc3)CC2)cc1=O`, for which the INHIBITION is on record as 13.9%. For the compound `CCCn1ccnc1-c1cccc(NC(=O)[C@H]2CCC(=O)N2)c1`, the INHIBITION is reported as 24.3%. On to `Cc1cccc(C(=O)N2CCN(C(=O)Cc3ccccn3)CC2)c1C`, for which the INHIBITION came to 31.8%.

With `COCCN1CCCc2sc(C(=O)Nc3ccc(C)nc3)nc21`, the INHIBITION stood at 16.9%. As for `Fc1cccc(O[C@@H]2C[C@H]3CN(Cc4ccccn4)CCN3C2)c1`, the figure is 85.4%; as for `CC(C)c1cc(=O)[nH]c(C(C)(C)N)n1`, -39.2%; as for `C1CCN(CCO[C@@H]2CC[C@H]3[C@H]2OCCN3CC2CCOCC2)C1`, 34.4%.

Consider `c1ccc2c(c1)CC(n1ccnc1-c1cc3n(n1)CCCNC3)CO2` (configuration not stated), for which the INHIBITION is reported as 18.5%. As to `COc1cccc(NC(=O)CCCc2nc(C(C)C)no2)c1`, the INHIBITION was 26.5%.

`Cc1nccc(CN2CC[C@H](Oc3cccc(F)c3)[C@@](C)(O)C2)n1`: the INHIBITION came out at 38.7%. As to `CS(=O)(=O)N1CCO[C@@H]2CN(C(=O)N3CCCC3)CC[C@@H]2C1`, the INHIBITION stood at 43.9%. As for `Cc1nc(CCN2CCC(Oc3ccccc3F)CC2)cs1`, the figure is 42.5%. In the case of `CCc1[nH]n(C)c(=N)c1-c1ccc2c(c1)OCO2`, the INHIBITION is 53.6%. The result for `COCCN1CCO[C@H]2CN(C(=O)c3cccs3)C[C@H]21` reads 77.7%; that for `CC(C)CC(NC(=O)OC(C)(C)C)C(N)=O` (configuration not stated), 13.9%; that for `COCc1cc(CN(C)C(=O)CCC(=O)Nc2cc(C)ccc2F)n[nH]1`, 34.4%. As for `Cc1cccc(CN2C(=O)C[C@@H]3[C@@H]2CCN3Cc2ccsc2)n1`, the figure is 46.9%; as for `O=S(=O)(NC1CCOC1)c1ccc(C(F)(F)F)nc1` (configuration not stated), 34.5%. Consider `c1ccc2ncc(CC3CCNC3)cc2c1` (configuration not stated), for which the INHIBITION is 35%. The result for `Cn1cc(CN2CCc3c(CNC(=O)C4CC4)cncc3C2)cn1` reads -17.2%. As for `Cc1cccc2c1nc1n2[C@@H](CNC2CCCCC2)COC1`, the figure is 51%; as for `c1snnc1CN1C[C@H]2CCC[C@@H](CN3CCOCC3)[C@H]2C1`, -41.8%; as for `Nc1nc(C2CCN(C(=O)c3cscn3)CC2)cs1`, 34.7%. The result for `CCN(C)c1ncc2c(c1C(=O)O)CCN(C1CCOC1)C2` (configuration not stated) reads 33.4%; that for `Cc1ccc(C(=O)N2C[C@@H]3CN(c4ncccn4)C[C@@H]3C2)cn1`, 76.4%; that for `Cc1cccn2c(=O)cc(OC(=O)c3ccccc3Cl)nc12`, 26.7%.

Turning to `Cc1nn(C)c2ncnc(N3CCCC(OCc4ccccn4)C3)c12` (configuration not stated), the INHIBITION stood at -46.6%.

Take `O=C(N[C@@H]1C[C@@H]2CC[C@H]1C2)C1(Oc2ccc(Cl)cc2)CCNCC1`: the INHIBITION was 9.72%.
